Laboratory results published in PubChem BioAssay AID1347434 (National Center for Advancing Translational Sciences (NCATS), 2020).
Several values for one entry are separate records, joined by “and”; a condition that tells them apart may be missing. Identical values can stand only once. Among all 1,200 compounds or so, about 30 (2%) were called active. Inconclusive results (about 23%) are left out. The call rests on the fitted dose curve; in most records, active means well fitted inhibition curve with a large enough effect; inconclusive means small, poorly fitted or top-dose-only effect; inactive means flat fitted curve, though single readings scatter. The full list was thinned out, with actives kept by preference.

Target: Single-stranded DNA cytosine deaminase (Homo sapiens) (UniProt Q9GZX7)
Test: Confirmatory qHTS assay for inhibitors of Activation Induced Cytidine Deaminase (AID): AID signals
Conditions: recombinant AID, FRET deamination/UDG coupled fluorescence, 4 h; series mostly up to 115 µM; activity, negative = inhibition: at the top concentration
Source text: Assay Provider (PI) Patricia Gearhart Ph.D. National Institute on Aging National Institute of Health (NIH), Bethesda, MD Assay Provider (PI) Rahul Kohli Ph.D. Perelman School of Medicine University of Pennsylvania, Philadelphia, PA Activation-Induced Deaminase (AID) is a cytosine deaminase which converts cytosine into uracil within stretches of ssDNA. The presence of uracil in DNA initiates a cascade of mutagenic DNA repair to introduce point mutations and DNA double strand breaks. Specific targeting of AID to the immunoglobulin heavy chain loci (Igh) promotes mutagenesis in the antibody variable region for somatic hypermutation (SHM) or switch regions leading to class switch recombination (CSR). However, AID also plays a role in accumulating unnecessary mutations across the genome. Mis-targeting of AID results in the initiation of tumor development and leads to greater drug resistance among cancer cells when continually expressed. To identify an AID inhibitor, a small molecule library will be screened in collaboration with NCATS core facility at NIH. To confirm biological function, inhibitors will be examined in an in vitro murine B-cell activation assay and subsequent secondary validation screens. Top molecules will be further screened to identify inhibitory efficacy against a wild type primary splenocytes assay. Using these approaches, we hope to identify a small molecule with great efficacy and low toxicity for use as a molecular probe to further characterize AID's intricacies, or even as a therapeutic. A FRET based analysis of cytosine deamination, was developed to identify potential inhibitors of AID catalytic activity. This screen has two signal output, Read 1 evaluates the AID inhibition response. The second readout (Read 2) evaluates UDG response and is uses as a counterscreen to exclude false positive inhibitors. Inhibition in AID and inactivity in the UDG signal is the desired outcome for this assay.
PROTOCOL TABLE SEQUENCE No. (e.g., 1, 2, 3, etc.); […] (e.g., Cells, Incubation, Reagent, etc.); VALUE; DESCRIPTION 1a; Reagent; 3 uL; [4/3x] 1 uM AID/2.67 U/mL UDG 1b; Reagent; 3 uL; 2 U/mL UDG 1c; Reagent; 3 uL; 1 uM AID 2a; Compound; 46 nL; Follow-up plates (0.64 uM - 10 mM) 2b; Control; 46 nL; ATA (16.4 nM - 10 mM) 3; Time; 10 min; incubation at room temperature 4; Reagents; 1 uL; [4x] 250 nM DJC20 / 250 nM DJC23 [Substrate] 5; Time; 4 hr; incubation at room temperature 6; Reagent; 4 uL; [2x] 250 mM NaOH 7; Time; 15 sec; centrifuge at 1000 rpm 8; Time; 30 min; incubation at room temperature 9a; Detection; fluorescence (Read 1: AID); EnVision (PerkinElmer) plate reader, 540 excitation and 590 emission filters 9b; Detection; fluorescence (Read 2: UDG); EnVision (PerkinElmer) plate reader, 560 excitation and 665 emission filters NOTES (numbers refer to sequence above) 1a; Reagents were dispensed in a medium-binding black solid-bottom Greiner plates (789176F) using a BioRptr liquid dispenser. Dispense 3 uL of [4/3x] 1 uM AID (provided by Kohli lab) and [4/3x] 2 U/mL UDG (NEB M0280L) into columns 1, 2, 5 to 48. 1b; Dispense 3 uL of [4/3x] 2 U/mL UDG into column 3. 1c; Dispense 3 uL of [4/3x] 1 uM AID into column 4. 2a; Compound ([…] [uM]: 0.64; 3.2; 16; 80; 400; 2,000; 10,000; 20,000) double pin-transferred (Dip Factor = 2) using the Kalypsys (Wako USA) pintool equipped with a 1536 pinhead for a final concentration range of 7.32 nM - 114 uM. 2b; 10 mM Aurintricarboxylic Acid (Sigma A1895) (ATA, 8-point, n = 2, 1:2.5 dilution in column 2) double pin-transferred (Dip Factor = 2) using the Kalypsys (Wako USA) pintool equipped with a 1536 pinhead for a [final] range of 186 nM - 114 uM. 3; Room temperature incubation. 4; Dispense 1 uL of substrate mixture from the Kohli lab [4x] […] DJC20 and [4x] 250 nM DJC23 into columns 1 to 48 . 5; Room temperature incubation. 6; Dispense 4 uL of […] [2x] 250 mM NaOH into columns 1 to 48. 7; Centrifugation step to remove bubbles. […]
On the % scale 0 is the no-effect control and ±100 the full control effect; potency means the concentration at half of the fitted maximal effect.

Single-stranded DNA cytosine deaminase (Homo sapiens), sequence (Q9GZX7 whole entry, looked up): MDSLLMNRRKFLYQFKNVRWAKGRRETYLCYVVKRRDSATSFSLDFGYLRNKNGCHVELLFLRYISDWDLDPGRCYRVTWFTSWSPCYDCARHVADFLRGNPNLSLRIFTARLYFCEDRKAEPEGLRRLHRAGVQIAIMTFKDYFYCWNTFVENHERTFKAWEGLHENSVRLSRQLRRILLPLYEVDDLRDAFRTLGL

Row | SMILES | activity, negative = inhibition | Potency
1 | Fc1ccc(Cn2c(-c3cccc(Br)c3)nc3ccccc32)cc1 | -17.1% (inactive) | 
2 | CCN(CC)c1cc(C)c2cc(NC(=O)c3cccc(OC)c3)ccc2n1 | -9.48% (inactive) | 
3 | Cc1ccc(Nc2c3c(nc4nc(-c5cccs5)nn24)CCCC3)cc1F | -24.6% (inactive) | 
4 | O=C(CSc1nc2ccccc2nc1Cc1ccccc1)Nc1ccccc1C(F)(F)F | 1.65% (inactive) | 
5 | CCc1nnc(SCc2cccc(F)c2)c2cc3sc(C)cc3n12 | -18.8% (inactive) | 
6 | N#C/C(=C\c1ccc(-c2cc(Cl)ccc2Cl)o1)C(=O)Nc1cccc2ncccc12 | -28.6% (inactive) | 
7 | Cc1ccc(Cl)cc1N1CCN(CCCNC(=O)c2ccc3nc(N4CCCCC4)sc3c2)CC1 | -4.77% (inactive) | 
8 | Cn1nc(-c2ccc(C(=O)Nc3ccc(F)cc3)cc2)c2ccccc2c1=O | -28.5% (inactive) | 
9 | COc1ccc(CCN2CCC(CNC(=O)c3cnn(-c4cccc(Cl)c4)c3C3CCN(C(=O)OC(C)(C)C)CC3)CC2)cc1 |  | 31.6 µM (active)
10 | Cc1cc2c(cc3c(SCc4ccc(Cl)cc4)nnc(C)n32)o1 | -7.73% (inactive) | 
11 | CCCCC1CCC(CCCC(C)CCC(=O)O)CC1 (stereo not given) |  | 35.5 µM (active)
12 | CCc1cccc(-n2c(C)nc3c(cnn3-c3ccc(C)c(C)c3)c2=O)c1 | -7.64% (inactive) | 
13 | COc1ccccc1N1CCN(C(=O)c2cc3ccc4ccc(C)[nH]c4c3n2)CC1 | 3.08% (inactive) | 
14 | CCOC(=O)c1ccc(N2C(=O)c3[nH]nc(-c4ccccc4)c3C2c2ccc(CC)cc2)cc1 (stereo not given) | -2.39% (inactive) | 
15 | CN1CCN(c2nc3c(S(=O)(=O)c4ccc(Cl)cc4)nnn3c3ccsc23)CC1 | -27.7% (inactive) | 
16 | O=C(NCc1ccccc1Cl)c1ccc2c(O)c(S(=O)(=O)c3ccccc3)c(=O)[nH]c2c1 | -12.7% (inactive) | 
17 | CCOc1ccc(CN2CCc3nc(Nc4ccc(OC)cc4OC)ncc3C2)cc1 | -2.62% (inactive) | 
18 | COc1ccc(C(=O)NCC(c2cccnc2)N2CCc3ccccc32)cc1 (stereo not given) | 1.56% (inactive) | 
19 | Cc1ccc(NC(=O)CSc2ncc(S(=O)(=O)c3ccc(C(C)C)cc3)c(=O)[nH]2)cc1C |  | 31.6 µM (active)
20 | Cc1cccc(N2CCN(C(=O)CS(=O)(=O)Cc3nc(-c4ccccc4C)oc3C)CC2C)c1 (stereo not given) | 2.05% (inactive) | 
21 | Cc1ccc(C)c(N2CCN(C(=O)c3cc(S(=O)(=O)N4CCC(C)CC4)cn3C)CC2)c1 | -14.5% (inactive) | 
22 | CC(=O)Nc1ccc(S(=O)(=O)Nc2nc3n(n2)C(c2ccccc2)C=C(c2ccc(Cl)cc2)N3)cc1 (stereo not given) |  | 39.8 µM (active)
23 | CCc1nnc2c(N3CCN(c4cccc(C)c4)C(C)C3)nc3ccccc3n12 (stereo not given) | -18.2% (inactive) | 

Row | SMILES | activity, negative = inhibition | Potency
24 | COC(=O)c1cc(Cl)ccc1NC(=O)CSc1ncc(S(=O)(=O)c2ccc(Br)cc2)c(=O)[nH]1 | -7.72% (inactive) | 
25 | Cc1ccc(-c2ccc(=O)n(CC(=O)Nc3ccc(C)cc3Cl)n2)cc1 | -24.2% (inactive) | 
26 | CCc1ccccc1NC(=O)CN(c1ccccc1OC)S(=O)(=O)c1ccc(C)cc1 | -5.91% (inactive) | 
27 | O=C(NCCc1nc2ccccc2n1Cc1ccc(Cl)cc1Cl)c1ccco1 | -6.08% (inactive) | 
28 | Cc1nn2c(=O)cc(COC(=O)c3ccc(NC(=O)C4CCCCC4)cc3)nc2s1 | -2.33% (inactive) | 
29 | CCN(CC)CCNC(=O)c1ccc2c(=O)n3nc(Nc4cccc(Cl)c4C)sc3nc2c1 |  | 50.1 µM (active)
30 | Cc1ccc2nc(Cl)c3cc(C(=O)N4CCCC(C)C4)sc3c2c1 (stereo not given) | -2.34% (inactive) | 
31 | Cc1ccc(C)c(N2CCN(C(=O)c3cccn3-c3nnc(N4CCCCC4)s3)CC2)c1 | -19.7% (inactive) | 
32 | O=C(Cc1ccccc1F)N1CCC(c2nc3c(nnn3Cc3cccc(Cl)c3)c(=O)[nH]2)CC1 | -11.7% (inactive) | 
33 | COc1ccc(NCc2nc3ccccc3n2CCOc2ccccc2C)cc1 | -11.3% (inactive) | 
34 | Cc1ccccc1OCc1nnc(SCc2cc(=O)c3ccc(C)c(C)c3[nH]2)n1C | -24.7% (inactive) | 
35 | Cc1ccc(-n2cnc3cc(C(=O)NCCC4=CCCCC4)ccc32)c(C)c1 | -13.5% (inactive) | 
36 | CC(C)(Sc1ccc(CCN(CCCCC2CCCCC2)C(=O)NC2CCCCC2)cc1)C(=O)O |  | 31.6 µM (active) and 112 µM (active)
37 | CCc1ccc(CNC(=O)c2ccc(CSc3nc4ccncc4n3Cc3ccccc3)cc2)cc1 | 4.54% (inactive) | 
38 | CN(c1ncnc2onc(-c3cccc(Cl)c3)c12)C1CCCCC1 | -20.3% (inactive) | 
39 | COc1ccc2c(c1)Cc1sc(NC(=O)c3cccc(C)c3)nc1-2 | -15.7% (inactive) | 
40 | Cc1ccc(-c2nc(C(=O)N3CCN(c4ccccc4)CC3)c3n2CCCCC3)cc1 | -10.4% (inactive) | 
41 | COc1cc(Cl)c(C)cc1NC(=O)CSc1ncc(S(=O)(=O)c2ccc(C(C)(C)C)cc2)c(=O)[nH]1 | -18.9% (inactive) | 
42 | Cc1cccc(N2CCN(C(=O)C3CCN(c4ncnc5c4nc4n5CCCCC4)CC3)CC2)c1C | -17.9% (inactive) | 
43 | Cc1cc(-c2ccc(C)c(S(=O)(=O)N3CCCC(C)C3)c2)on1 (stereo not given) | -12.9% (inactive) | 
44 | COc1ccccc1C(=O)Nc1ccc(C(=O)OCc2cc(=O)n3nc(C)sc3n2)cc1 | 2.56% (inactive) | 
45 | CCn1cc(C(=O)NCCCOC(C)C)c(=O)c2cc(S(=O)(=O)N(C)C3CCCCC3)ccc21 | -14.5% (inactive) | 
